Most compounds without a hit are left out; they make up all but 1.2% or so of the library.
KCNH2 3.1 block: qHTS for Inhibitors of KCHN2 3.1: Mutant qHTS; 340,000 tested, 0.95% active; AID 720553, 2013; activity change, % (tested at about 1.8 µM); U2OS KCNH2 3.1, thallium flux FluxOr; active compounds read low; Potassium voltage-gated channel subfamily H member 2, brain isoform KCNH2 3.1 (human);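 active means maximum activity change below -70%; inconclusive means maximum activity change from -70% to -50%; inactive means maximum activity change above -50%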;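 further: thallium influx rate constant from kinetic fluorescence after stimulation buffer; on the % scale 0 is the no-effect control and ±100 the full control effect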
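Thallium flux read-out: FluxOr dye with Red40 quencher in HBSS/HEPES, 45 min at RT. Rate constants from kinetic reads were normalized to positive and negative DMSO controls. Cells: U2OS virally expressing the 3.1 isoform.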
TRPV1 potentiator: HTS Assay for Compounds that Act as Potentiators of the Vanilloid Receptor 1 | Transient receptor potential cation channel subfamily V member 1 (Homo sapiens), Q8NER1 | AID 540277, 2011 | TRPV1-expressing cells, Fluo-8 calcium influx, capsaicin EC20 potentiation | 320,000 tested, 0.02% active | potentiation, % at 8.33 µM; in the data active means potentiation above about 80%; inconclusive means between about 30% and that limit; further: 0% is about no effect
Target sequence (Q8NER1 whole entry, looked up): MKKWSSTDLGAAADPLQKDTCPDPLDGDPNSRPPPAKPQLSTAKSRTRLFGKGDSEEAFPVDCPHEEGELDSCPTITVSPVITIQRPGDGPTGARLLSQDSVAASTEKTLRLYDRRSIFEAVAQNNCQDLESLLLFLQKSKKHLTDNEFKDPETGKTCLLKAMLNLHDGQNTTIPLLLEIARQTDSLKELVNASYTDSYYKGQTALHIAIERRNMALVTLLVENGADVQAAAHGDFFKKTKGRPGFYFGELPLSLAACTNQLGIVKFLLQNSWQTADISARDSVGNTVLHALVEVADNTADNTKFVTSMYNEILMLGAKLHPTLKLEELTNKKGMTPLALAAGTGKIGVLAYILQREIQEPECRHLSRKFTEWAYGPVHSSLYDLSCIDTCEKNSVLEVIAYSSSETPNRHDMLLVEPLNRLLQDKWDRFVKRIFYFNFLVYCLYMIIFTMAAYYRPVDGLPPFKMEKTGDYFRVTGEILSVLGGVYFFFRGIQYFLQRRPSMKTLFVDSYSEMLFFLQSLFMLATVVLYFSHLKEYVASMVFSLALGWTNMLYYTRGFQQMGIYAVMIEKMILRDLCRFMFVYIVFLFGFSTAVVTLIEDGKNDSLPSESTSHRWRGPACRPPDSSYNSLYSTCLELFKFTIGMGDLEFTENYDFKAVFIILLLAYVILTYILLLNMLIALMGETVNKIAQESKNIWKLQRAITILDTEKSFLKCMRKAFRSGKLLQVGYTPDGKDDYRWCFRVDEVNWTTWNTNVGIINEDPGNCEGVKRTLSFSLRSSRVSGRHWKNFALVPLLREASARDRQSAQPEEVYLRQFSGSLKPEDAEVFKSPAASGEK
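Cells expressing TRPV1 were dye-loaded with Fluo-8 and read kinetically: 10 s baseline, 3 min after compound (agonist portion), then 2 min after EC20 capsaicin (allosteric enhancer portion). Calcium-bound dye fluorescence at 480/520 nm.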
hERG WT inh: qHTS for Inhibitors of KCHN2 3.1: Wildtype qHTS; U2OS, BacMam KCNH2, thallium flux FluxOr; active compounds read low; activity change, % at 1.84 µM; 340,000 tested, 0.37% active; AID 720551, 2013;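 active means maximum activity change below -70%; inconclusive means maximum activity change between -70% and -50%; inactive means maximum activity change above -50%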; further: on the % scale 0 is the no-effect control and ±100 the full control effect
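U2OS cells transduced with wild-type KCNH2 virus are loaded with FluxOr dye for 45 min, and thallium flux is measured in kinetic reads before and after stimulation buffer. Rate constants are normalized to DMSO controls.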
TRPV1 agonist: HTS Assay for Compounds that Act as Agonists of the Vanilloid Receptor 1 | Transient receptor potential cation channel subfamily V member 1 (Homo sapiens), Q8NER1 | TRPV1-expressing cells, Fluo-8 calcium influx, agonist mode | activation, % at 8.33 µM | 320,000 tested, 0.19% active | AID 540275, 2011; in the data active means activation above about 80%; inconclusive means between about 30% and that limit; further: 0% is about no effect
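Fluo-8 calcium influx in TRPV1-expressing cells, kinetic read (ex 480/em 520 nm). Compound added and read 3 min for agonist activity, followed by capsaicin at EC20 final and 2 min further read for enhancement.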
An asterisk follows results filed as active; i = inactive; u = inconclusive; x = no result given.

SMILES | KCNH2 3.1 block | TRPV1 potentiator | hERG WT inh | TRPV1 agonist
CCN(CC)c1ccc2cc(-c3nc(-c4ccc(OC)cc4)cs3)c(=O)oc2c1 | -132.5* | 3.3 | -233.4* | u
CCCC[C@]12Cc3cc(OC)c(OC)cc3C(O1)C1=C(O2)C(=O)c2ccccc2C1=O | x | i | x | i
COC(=O)C(NC(=O)c1ccc(F)cc1)(Nc1ncc(S(=O)(=O)c2ccc([N+](=O)[O-])cc2)s1)C(F)(F)F (stereo unspecified) | -80.0* | 1.3 | -74.8* | -0.1
CCc1cc(SC#N)cc(C)c1NC(=O)CCl | -26.0 | -2.9 | 4.0 | -0.9
Cc1ccc(NC(=O)CN2CCOCC2)c(Br)c1 | -9.2 | -17.2 | -2.7 | 11.5
O=C(NC1CCCc2c1cnn2-c1ccccc1F)c1ccncc1 (stereo unspecified) | 9.0 | x | 8.6 | x
CC(C)CCn1cnc2c(cnn2-c2ccc(F)cc2)c1=O | -136.7* | -6.7 | -181.2* | 17.7
N#CCN1C(=O)C(=O)N(Cc2cccc(Cl)c2)C1=O | -7.4 | -8.6 | 2.9 | -1.1
Cc1cccc(-n2c(SCC(=O)Nc3ccc4c(c3)OCO4)nnc2-c2ccoc2C)c1 | -70.6* | -9.5 | -90.0* | 13.8
Cc1nc(Cl)sc1C(=O)Nc1ccc(C(C)(C)C)cc1 | -5.8 | -2.3 | -17.3 | 80.1*
O=C(O)c1ccc2c(c1)C(=O)N(c1cc([N+](=O)[O-])ccn1)C2=O | -12.1 | 22.0 | -0.3 | -5.5
O=C(Nc1ccc(OCC(=O)N2CCOCC2)cc1)Nc1cccc(Cl)c1 | -82.2* | 0.2 | 13.6 | -0.2
O=C(CCCOc1ccccc1)Nc1ccc(Cl)cn1 | -104.6* | -10.8 | 0.3 | u
O=C(Nc1ccc(F)cc1)N1CCCN(c2nccc(C(F)(F)F)n2)CC1 | -13.7 | -14.5 | -2.6 | u
CCOC(=O)Cc1nn[nH]n1 | -127.5* | -6.4 | -6.5 | -0.7
CC1=C(C(=O)N2CCOCC2)C(c2cccc(C)c2)NC(=S)N1 (stereo unspecified) | 4.2 | -26.8 | -41.9 | 0.4
COc1ccc2c(CN3CCN(Cc4ccccc4)CC3)cc(=O)oc2c1 | -107.7* | x | -78.8* | x
COc1ccc(CCN(C)Cc2ccc(OC)c(OCc3ccccc3)c2)cc1OC | u | 1.6 | 16.0 | 2.5
C/C(=N\NC(=O)c1nn(C)cc1Br)c1cccc(NC(=O)c2ccncc2)c1 | 1.7 | 4.2 | 7.4 | 4.2
Cc1ccc(S(=O)(=O)N2CCN(CC(=O)N/N=C\c3ccncc3)CC2)cc1 | -1.8 | -1.6 | -1.7 | 0.0
Cc1ccc(C)c(N2CCN(CCCNC(=O)Cn3cccc3C(=O)c3ccccc3)CC2)c1 | -29.5 | -4.0 | 7.7 | -0.2
COc1ccc(N2CCN(Cc3nc(N)nc(Nc4ccc(C)c(Cl)c4)n3)CC2)cc1 | -73.0* | 6.5 | 31.4 | -1.3
CN(C)CCCN(C(=O)CCc1ccccc1)c1nc2ccc(Br)cc2s1 | -87.0* | -18.8 | -35.7 | -0.1
CCOP(=O)(OCC)C(Nc1ccc(F)cc1)c1ccccc1 (stereo unspecified) | 4.9 | 1.4 | 0.9 | 7.5
CCN1CCN(CC(=O)Nc2ccc(C(C)=O)cc2)CC1 | 1.8 | 15.7 | 39.7 | -4.8
SMILES | KCNH2 3.1 block | TRPV1 potentiator | hERG WT inh | TRPV1 agonist
O=C(O)C1CC=CCC1C(=O)NCCCN1CCCC1=O (stereo unspecified) | 7.7 | 7.5 | -0.3 | 0.6
COc1ccc(CCN2CCCn3c2nc2c3c(=O)n(CC(N)=O)c(=O)n2C)cc1OC | 5.6 | 6.2 | -18.5 | 2.4
COc1cc(OC)cc(C(=O)Nc2ccccc2C(=O)NC2CC2)c1 | -10.7 | -7.3 | -4.9 | 28.8
CC(C)NC(=O)N(C)C[C@H]1Oc2ccc(NC(=O)Nc3ccccc3)cc2C(=O)N([C@H](C)CO)C[C@@H]1C | 0.8 | x | -3.1 | x
COc1ccc(CCNC(=O)COc2ncnc3cc([N+](=O)[O-])ccc23)cc1 | -107.3* | 4.1 | 0.9 | -0.8
CN(CC(=O)NC(c1ccccc1)c1ccccc1)Cc1nc2ccccc2c(=O)[nH]1 | u | -6.7 | -81.1* | 13.9
COc1ccc(OCC(=O)NCCC2=CCCCC2)c([N+](=O)[O-])c1 | -18.4 | -10.6 | x | 27.3
c1csc(-c2nc(NCC3CCCO3)c3ccccc3n2)c1 (stereo unspecified) | -5.7 | -14.6 | 7.5 | u
CC1CCCCC1NC(=O)CN1CCC(NC(=O)c2ccc([N+](=O)[O-])cc2)CC1 (stereo unspecified) | -2.9 | -10.3 | 18.1 | 0.6
N#Cc1ccc(NC(=O)CN2CCN(c3ccccn3)CC2)cc1 | -76.3* | -3.5 | 39.7 | 0.9
CCCCCCn1c(=O)n2n(c1=O)[C@@H]1CN(S(=O)(=O)c3ccc(C)cc3)C[C@]1(O)[C@@H](OC(=O)Nc1c(C)noc1C)C2 | -7.9 | x | 4.4 | x
COc1ccccc1/C=C/C=N/NC(=O)c1ccc(=O)n(C)c1 | -93.0* | 3.2 | -8.1 | -5.4
COc1ccc(S(=O)(=O)N2CCN(CC(=O)Nc3ccccc3Cl)CC2)cc1 | -88.1* | u | 4.0 | 8.3
COc1ccc(/C=N/NC(=O)c2ccc(Br)cc2)cc1CN1CCOCC1 | -85.0* | -3.9 | 17.2 | 2.8
O=C(NN=C1CCCC1)c1cc(-c2ccccc2)n[nH]1 | 4.6 | 3.8 | -0.6 | -1.7
CCCCCCN1C2=NCCCN2c2ccccc21 | -79.6* | x | 4.0 | x
CCOC(=O)c1cnc(SCc2cccc3ccccc23)nc1N | -133.5* | -5.8 | -16.4 | -2.9
Cc1ccc(Cl)c(OCCCN(C)Cc2ccccc2)c1 | -10.3 | -7.3 | -70.0* | 28.4
CC(=O)NC(=Cc1ccccc1)C(=O)N1CCCC1C(=O)O (stereo unspecified) | 7.6 | x | -5.2 | x
O=[N+]([O-])c1ccc(N2CCN(c3ccc(F)cc3)CC2)cc1 | -32.7 | u | -1.1 | -3.4
O=C(N/N=C/c1ccc(O)cc1)/C(=C/c1ccccc1)CCO | -88.2* | 17.0 | -3.4 | -2.7
Cc1nc(CNS(=O)(=O)c2cccc(F)c2)cs1 | 7.1 | -7.3 | -0.9 | 0.7
OCC1(Cc2ccccc2Cl)CCN(C/C=C/c2ccccc2)CC1 | -3.1 | -1.6 | 35.3 | 1.6
Cc1ccc(NC(=O)CCN2CCN(C/C=C/c3ccccc3)CC2)cc1C | -95.6* | 2.8 | -38.9 | 0.9
C=C1CC2C=C(NC(C)=O)CC(C1)C2 (stereo unspecified) | -82.9* | -4.0 | -7.4 | -0.3
C/C(=N\Nc1cc(N2CCOCC2)nc(C)n1)c1cccc([N+](=O)[O-])c1 | 12.3 | -3.7 | 3.4 | 1.0
COC(CNC(=O)CCc1c(C)nc2c(c(C)nn2-c2ccc(C)cc2)c1C)OC | 18.8 | -20.8 | 2.8 | 81.9*
Cc1ccccc1C(=O)/C=C1/SCC(=O)N1C | -82.4* | -3.5 | -8.2 | 0.9
COc1ccc(C2NC(=S)NC(C)=C2C(=O)N2CCOCC2)cc1 (stereo unspecified) | 3.2 | 3.5 | -278.1* | -0.5

Screening results as filed in PubChem BioAssay.
